# The list is not random: actives were taken first. Their share in the collection is about 1.5%.
# MRP reversal: reverses drug resistance mediated by MRP | H69AR cells + 2 uM doxorubicin, CellTiter-Glo, 72 h | differential viability (reversal), % at 10 µM | 85,000 tested, 0.04% active | AID 602;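 active = viability drop by adding the cancer drug above about 55%, with treated viability meeting a 40% cutoff, limit read from the data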;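 also: larger differential means the compound sensitizes cells more to doxorubicin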
# DAT uptake mod: human DAT dopamine uptake with cocaine, either direction; B-score at 10 µM; LLC-PK1 hDAT cells, [14C]-dopamine uptake with cocaine IC80; actives deviate in either direction; AID 449768; 110,000 tested, 1.3% active;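 active = Z score or B-score, a plate-position-corrected score, falls beyond the plate's 99.7% confidence bounds, in either direction; inactive = both scores lie inside the 99.7% bounds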
# Target sequence (Q01959 whole entry, looked up): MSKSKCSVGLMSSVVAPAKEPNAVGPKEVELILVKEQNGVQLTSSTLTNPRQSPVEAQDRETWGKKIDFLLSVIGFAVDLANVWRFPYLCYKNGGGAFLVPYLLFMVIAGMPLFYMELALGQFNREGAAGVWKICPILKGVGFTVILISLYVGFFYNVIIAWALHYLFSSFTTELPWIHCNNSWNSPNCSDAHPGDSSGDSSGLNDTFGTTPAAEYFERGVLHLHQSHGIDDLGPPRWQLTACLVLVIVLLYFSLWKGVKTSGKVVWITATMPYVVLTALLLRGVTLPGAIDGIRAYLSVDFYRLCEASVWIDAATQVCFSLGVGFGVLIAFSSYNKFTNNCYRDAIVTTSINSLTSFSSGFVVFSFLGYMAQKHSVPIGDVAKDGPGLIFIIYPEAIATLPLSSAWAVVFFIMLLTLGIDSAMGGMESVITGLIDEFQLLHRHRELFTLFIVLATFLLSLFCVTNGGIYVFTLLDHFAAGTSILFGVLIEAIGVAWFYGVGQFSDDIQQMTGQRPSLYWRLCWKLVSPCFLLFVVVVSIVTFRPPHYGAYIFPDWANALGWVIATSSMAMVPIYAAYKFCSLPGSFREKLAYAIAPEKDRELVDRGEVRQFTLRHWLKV
# MRP1 act: activates MRP-1; 140,000 tested, 0.61% active; H69AR cells + doxorubicin, viability rescue, CellTiter-Glo; AID 799; viability increase, % at 10 µM;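 active = viability gain under doxorubicin at or above a set limit, the compound median plus 3 SD, cut at about 4.7% in these data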;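 also: MRP-1 overexpressing cells given doxorubicin 25 µM after compound pretreatment; 18-22 h compound pretreatment then 72 h with doxorubicin before readout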
# Numbers stand for hits; - = inactive; . = no result shown.
SMILES,MRP reversal,DAT uptake mod,MRP1 act
COc1ccc(Oc2ncnc3c2oc2ccc(Br)cc23)cc1,-,-7.4,.
O=C(C1=C[C@@H](c2csc3ccccc23)C[C@@H](OCCCCO)O1)N1CCN(Cc2ccc3c(c2)OCO3)CC1,.,-,.
COc1ccc(CCNC(=O)c2cc3sc(Cl)cc3n2C)cc1OC,-,2.3,-
Cc1ccc(OCc2ccc(C(=O)O)o2)c([N+](=O)[O-])c1,.,.,-
CC(CN(C)Cc1ccccc1)OC(=O)c1cccc(F)c1 (centres undefined),.,.,-
O=C(CSc1nnc(-c2ccccc2Br)o1)N1CCc2ccccc2C1,-,2.9,-
COc1cc2c(cc1OC)C(c1ccccc1F)OC(=O)C2 (centres undefined),.,.,-
COc1ccc(CC(=O)c2ccc(OC)c(OC)c2C)cc1OC,.,.,-
COc1ccc(CCNC(=O)C/C(C)=N/NC(=O)C2CCCCC2)cc1OC,.,.,-
OC1O[C@H](c2ccc3c(c2)OCO3)[C@H]2CO[C@H](c3ccc4c(c3)OCO4)[C@@H]12 (some centres undefined),.,-,.
OCC[C@H]1C[C@@H](O)[C@H](O)[C@@]2(CCCCO2)O1,.,-,.
C=CCc1ccc(OCCOc2cccc3ccc(C)nc23)c(OC)c1,.,-,-
O=C(O)C1=C[C@H](c2coc3ccccc3c2=O)C[C@H](OCc2ccc(CO)cc2)O1,.,-,.
CSc1nc(C)cc(SCC(=O)N/N=C/c2ccccc2)n1,.,.,-
COc1ccccc1-n1c(CCn2nc(C)c(Br)c2C)n[nH]c1=S,.,.,-
CCN(CC)S(=O)(=O)c1cccc(NC(=O)C(=O)c2c(-c3ccccc3)cc3ccccn23)c1,.,.,-
COc1ccc(CCNC(=O)C/C(C)=N/NC(=O)c2ccc(N)cc2)cc1OC,.,-3.1,-
Cc1ccc(NCc2nnc(SCCN3CCCCC3)n2CC2CCCO2)cc1Cl (centres undefined),-,2.4,-
O=C(CSc1nnc(CNc2ccccc2)o1)N1CCc2ccccc21,-,-,-
CC(=O)n1cc([C@@H]2C=C(C(=O)NCc3ccccc3)O[C@H](OCc3ccc(CO)cc3)C2)c2ccccc21,.,2.2,.
Cc1nc2cc(NC(=O)COc3ccc(C#N)cc3)ccc2n1-c1ccccc1,-,-7.9,-
Fc1ccc(-c2nn3c(C4COc5ccccc5O4)nnc3s2)cc1 (centres undefined),-,.,-
COCCNC(=O)Cn1cc2c(n1)CCC(C)C2 (centres undefined),-,-,-
O=C(CN1CC(c2ccccc2)CC1=O)N/N=C/c1cc(Br)ccc1O (centres undefined),.,.,-
Cc1cccc(OCC(=O)NNC(=O)C2CCCCC2C(=O)O)c1 (centres undefined),.,.,-
SMILES,MRP reversal,DAT uptake mod,MRP1 act
CN1C(C(=O)NCc2ccc(OC(F)(F)F)cc2)CC2Cn3c(nc4cc(Cl)c(Cl)cc43)C21 (centres undefined),.,-,.
CSc1ccccc1NC(=O)COc1ccccc1Cl,.,-,-
Cc1cc(=O)n2nc(-c3ccccc3)sc2c1C#N,-,2.5,-
Cc1ccc2c(CC(=O)OCc3nc(N)nc(Nc4ccccc4C)n3)coc2c1,-,-,-
O=C(NC1(C(F)(F)F)NC(=O)N(C2CCCCC2)C1=O)c1cccs1 (centres undefined),-,-3.31,-
COc1ccc(C2C(C#N)=C(N)N(c3sc4c(c3C#N)CCCC4)C3=C2C(=O)CC(C)(C)C3)cc1 (centres undefined),.,-,-
Cc1cc(C)n2nc(C(=O)Nc3nnc(C4CC4)s3)nc2n1,-,-,5.2
O=c1cc(-c2ccccc2Cl)oc2c(Br)ccc(O)c12,.,-,-
CC1CCCCN1C(=O)Cc1ccc(F)cc1 (centres undefined),-,-8,-
N=C(N)SCc1ccc(Cl)cc1Cl,.,.,5.2
O=C(C1=C[C@H](C2CCCCC2)C[C@H](OCc2ccc(CO)cc2)O1)N1CCN(Cc2ccc3c(c2)OCO3)CC1,.,-,.
O=C(C1=C[C@H](c2ccccc2)C[C@H](OCc2ccc(CO)cc2)O1)N1CCN(Cc2ccccc2)CC1,.,2.8,.
Cc1ccc(Cl)cc1N1CCN(C(=O)CCC(=O)O)CC1,-,-3,-
O/N=C/c1cc(Cl)ccc1OCc1cccc2ccccc12,.,-,-
Cc1cccc(CSCCNC(=O)c2ccc(CN3CCOCC3)cc2)c1,.,.,-
O=C(NC(NC(=S)Nc1ccc(Cl)c(Cl)c1)C(Cl)(Cl)Cl)c1ccco1 (centres undefined),.,-3.83,-
N#C/C(=C\c1cn[nH]c1-c1ccc(Cl)cc1)C(=O)NCc1ccccc1,.,.,-
COc1cccc(-c2cc(C(=O)N3CCc4ccccc4C3)no2)c1,-,-,-
Cn1c(SCC2CCCCC2)nnc1-c1ccncc1,-,-7.9,-
COc1ccc(C(=O)NCC(=O)NCC(=O)OCC(=O)C(C)(C)C)cc1,.,.,-
COc1ccc(-c2cc(=O)[nH][nH]2)cc1,-,-,-
